What was measured:
U-2932 [1] = assay: growth inhibition by drug alone (1 - RLU/untreated control) (fraction); higher = stronger inhibition; settings: 177Lu-lilotomab satetraxetan 0 ug/ml
How it was run: (§1)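 RIVA or U-2932 cells, untreated or pretreated 18 h with a radiolabelled anti-CD37 antibody conjugate (~600 MBq/mg; 0.5 µg/ml RIVA, 1 µg/ml U-2932), were washed and seeded at 3,000 cells/well on plates pre-printed with the Selleck Cambridge Cancer Compound library. Doses were 10/100 nM (RIVA) or 10/1,000 nM (U-2932). RealTime-Glo luminescence was read daily from day 3 after 1 h at 37°C. Growth inhibition is 1 − RLU/mean of 48 untreated no-drug wells per plate.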

RIVA [2] = assay: as above; settings: 177Lu-lilotomab satetraxetan 0 ug/ml
How it was run: as §1

U-2932 [3] = assay: growth inhibition by drug plus 177Lu-lilotomab satetraxetan (1 - RLU/untreated control) (fraction); higher = stronger inhibition; settings: 177Lu-lilotomab satetraxetan 1 ug/ml
How it was run: as §1

RIVA [4] = assay: as above; settings: 177Lu-lilotomab satetraxetan 0.5 ug/ml
How it was run: as §1

Structure (SMILES)	growth inhibition by drug alone (U-2932 [1]; 10 nM, time (day): 3)	growth inhibition by drug alone (U-2932 [1]; 10 nM, time (day): 4)	growth inhibition by drug alone (U-2932 [1]; 10 nM, time (day): 5)	growth inhibition by drug alone (U-2932 [1]; 10 nM, time (day): 6)	growth inhibition by drug alone (U-2932 [1]; 1000 nM, time (day): 3)	growth inhibition by drug alone (U-2932 [1]; 1000 nM, time (day): 4)	growth inhibition by drug alone (U-2932 [1]; 1000 nM, time (day): 5)	growth inhibition by drug alone (U-2932 [1]; 1000 nM, time (day): 6)	growth inhibition by drug alone (RIVA [2]; 10 nM, time (day): 3)	growth inhibition by drug alone (RIVA [2]; 10 nM, time (day): 4)	growth inhibition by drug alone (RIVA [2]; 10 nM, time (day): 5)	growth inhibition by drug alone (RIVA [2]; 10 nM, time (day): 6)	growth inhibition by drug alone (RIVA [2]; 100 nM, time (day): 3)	growth inhibition by drug alone (RIVA [2]; 100 nM, time (day): 4)	growth inhibition by drug alone (RIVA [2]; 100 nM, time (day): 5)	growth inhibition by drug alone (RIVA [2]; 100 nM, time (day): 6)	growth inhibition by drug plus 177Lu-lilotomab satetraxetan (U-2932 [3]; 10 nM, time (day): 3)	growth inhibition by drug plus 177Lu-lilotomab satetraxetan (U-2932 [3]; 10 nM, time (day): 4)	growth inhibition by drug plus 177Lu-lilotomab satetraxetan (U-2932 [3]; 10 nM, time (day): 5)	growth inhibition by drug plus 177Lu-lilotomab satetraxetan (U-2932 [3]; 10 nM, time (day): 6)	growth inhibition by drug plus 177Lu-lilotomab satetraxetan (U-2932 [3]; 1000 nM, time (day): 3)	growth inhibition by drug plus 177Lu-lilotomab satetraxetan (U-2932 [3]; 1000 nM, time (day): 4)	growth inhibition by drug plus 177Lu-lilotomab satetraxetan (U-2932 [3]; 1000 nM, time (day): 5)	growth inhibition by drug plus 177Lu-lilotomab satetraxetan (U-2932 [3]; 1000 nM, time (day): 6)	growth inhibition by drug plus 177Lu-lilotomab satetraxetan (RIVA [4]; 10 nM, time (day): 3)	growth inhibition by drug plus 177Lu-lilotomab satetraxetan (RIVA [4]; 10 nM, time (day): 4)	growth inhibition by drug plus 177Lu-lilotomab satetraxetan (RIVA [4]; 10 nM, time (day): 5)	growth inhibition by drug plus 177Lu-lilotomab satetraxetan (RIVA [4]; 10 nM, time (day): 6)	growth inhibition by drug plus 177Lu-lilotomab satetraxetan (RIVA [4]; 100 nM, time (day): 3)	growth inhibition by drug plus 177Lu-lilotomab satetraxetan (RIVA [4]; 100 nM, time (day): 4)	growth inhibition by drug plus 177Lu-lilotomab satetraxetan (RIVA [4]; 100 nM, time (day): 5)	growth inhibition by drug plus 177Lu-lilotomab satetraxetan (RIVA [4]; 100 nM, time (day): 6)
Cc1ccc([N+](=O)[O-])cc1S(=O)(=O)N(C)/N=C/c1cnc2ccc(Br)cn12	0.343	0.311	0.248	0.226	0.963	0.969	0.976	0.979	0.193	0.193	0.103	-0.15	0.507	0.599	0.585	0.539	0.346	0.371	0.418	0.47	0.969	0.975	0.981	0.985	0.675	0.726	0.736	0.726	0.775	0.854	0.868	0.889
CCN1CCN(Cc2ccc(-c3cc4c(N[C@H](C)c5ccccc5)ncnc4[nH]3)cc2)CC1	-0.00148	0.0172	0.023	0.0324	-0.166	-0.174	-0.287	-0.315	-0.0711	-0.0709	-0.153	-0.452	-0.2	-0.171	-0.217	-0.348	-0.00551	0.0118	0.0153	0.0829	-0.206	-0.119	-0.121	-0.0824	0.45	0.538	0.553	0.545	0.314	0.416	0.435	0.409
O=C(O)Cc1cccc(OCCCN(Cc2cccc(C(F)(F)F)c2Cl)CC(c2ccccc2)c2ccccc2)c1	0.116	0.0747	-0.121	-0.11	0.111	0.127	-0.0348	-0.224	0.0962	0.115	0.0874	-0.0108	0.667	0.512	0.515	0.524	0.0517	0.0894	0.143	0.142	0.162	0.224	0.223	0.228	0.667	0.666	0.678	0.677	0.86	0.858	0.874	0.893
CN(C)CCCCSC(=N)N	0.0803	0.0562	-0.0181	-0.016	-0.0315	0.00953	-0.0703	-0.245	-0.0402	-0.0677	-0.106	-0.316	-0.0334	-0.0664	-0.0858	-0.22	0.0342	0.0372	0.0384	0.0444	-0.0939	0.0263	-0.0236	-0.0661	0.357	0.498	0.532	0.544	0.259	0.415	0.415	0.398
Cn1c(=O)c(F)c(Nc2ccc(I)cc2F)c2c(=O)n(C[C@@H](O)CO)cnc21	0.14	0.135	0.0576	-0.0158	0.131	0.169	0.099	0.12	0.0885	0.0594	-0.0237	-0.205	-0.0966	-0.077	-0.161	-0.342	0.103	0.169	0.176	0.21	0.189	0.254	0.249	0.347	0.522	0.484	0.489	0.487	0.579	0.588	0.55	0.496
CC(C)c1ccc(Cn2ccc3c4c(N)nc(NC5CC5)nc4ccc32)cc1	0.155	0.138	0.0759	0.0356	0.976	0.977	0.982	0.985	0.0749	0.155	0.0828	-0.0413	0.639	0.486	0.491	0.444	0.151	0.196	0.261	0.274	0.982	0.983	0.986	0.989	0.658	0.702	0.716	0.712	0.787	0.778	0.786	0.799
CCOc1ccc(Nc2nc(-c3c(C)nc4ccccn34)cs2)cc1	0.225	0.209	0.0949	0.0852	0.961	0.972	0.979	0.982	0.0293	0.0644	-0.0241	-0.237	0.931	0.948	0.951	0.952	0.151	0.185	0.267	0.311	0.968	0.978	0.983	0.987	0.559	0.602	0.61	0.62	0.945	0.965	0.97	0.973
CN(C)CCOc1ccc(-c2nc(-c3ccncc3)c(-c3ccc4c(c3)CC/C4=N\O)[nH]2)cc1	-0.0248	-0.0722	-0.0892	0.0453	0.104	0.0148	0.0221	0.134	-0.226	-0.183	-0.167	-0.14	-0.788	-0.651	-0.644	-0.615	-0.0652	-0.0236	0.0668	0.196	0.124	0.0207	0.0638	0.259	0.358	0.494	0.536	0.556	-0.0096	0.315	0.378	0.441
O=C(/C=C/c1cccc(S(=O)(=O)Nc2ccccc2)c1)NO [Belinostat (PXD101)]	0.222	0.196	0.137	0.152	0.961	0.964	0.974	0.979	0.107	0.129	0.11	0.00837	0.884	0.83	0.818	0.796	0.0215	0.0654	0.0711	0.0685	0.961	0.975	0.984	0.988	0.503	0.586	0.594	0.603	0.934	0.935	0.938	0.945
C[C@]12CC[C@@H]3c4ccc(O)cc4CC[C@H]3[C@@H]1CCC2=O [Estrone]	0.0961	0.0749	0.0943	-0.00298	0.0954	0.046	0.0242	-0.126	-0.099	-0.0604	-0.112	-0.295	-0.445	-0.269	-0.323	-0.542	0.0282	0.0899	0.127	0.0988	0.0277	0.0438	0.0954	0.209	0.474	0.569	0.585	0.601	0.271	0.43	0.447	0.475
Nc1nc(Nc2ccc(S(N)(=O)=O)cc2)nn1C(=O)c1c(F)cccc1F	0.0686	0.0712	0.0243	-0.028	0.297	0.39	0.398	0.477	0.09	-0.0123	-0.071	-0.232	-0.0601	-0.0559	-0.0832	-0.218	0.0456	0.07	0.0808	0.137	0.452	0.614	0.661	0.719	0.373	0.516	0.536	0.556	0.486	0.6	0.611	0.599
CC1(C)CNc2cc(NC(=O)c3cccnc3NCc3ccncc3)ccc21 [Motesanib Diphosphate]	0.0212	-0.0392	-0.0873	-0.298	-0.0958	-0.0733	-0.118	-0.248	-0.0638	-0.211	-0.283	-0.584	-0.22	-0.341	-0.349	-0.452	-0.0309	-0.0326	-0.0402	0.00139	-0.132	-0.033	-0.00123	0.0914	0.361	0.516	0.536	0.546	0.45	0.537	0.536	0.512
CN(C)c1ccccc1CN1CCCN(Cc2ccccc2N(C)C)C1c1ccncc1	0.0601	0.0484	-0.0775	-0.0436	-0.0515	0.0164	-0.0723	-0.322	-0.0275	-0.0402	-0.0946	-0.333	-0.107	-0.0882	-0.101	-0.219	-0.0506	-0.00857	0.0315	0.0251	-0.133	-0.00158	-0.031	-0.0122	0.403	0.514	0.537	0.54	0.416	0.506	0.504	0.487
CO[C@H]1C[C@@H]2CC[C@@H](C)[C@@](O)(O2)C(=O)C(=O)N2CCCC[C@H]2C(=O)O[C@H]([C@H](C)C[C@@H]2CC[C@@H](OC(=O)C(C)(CO)CO)[C@H](OC)C2)CC(=O)[C@H](C)/C=C(\C)[C@@H](O)[C@@H](OC)C(=O)[C@H](C)C[C@H](C)/C=C/C=C/C=C/1C [Temsirolimus (Torisel)]	0.777	0.721	0.634	0.594	0.733	0.73	0.677	0.63	0.78	0.785	0.769	0.7	0.803	0.83	0.833	0.812	0.68	0.614	0.579	0.568	0.648	0.681	0.651	0.651	0.842	0.865	0.86	0.839	0.846	0.883	0.885	0.887
C#Cc1cccc(Nc2ncnc3cc(OC)c(OCCCCCCC(=O)NO)cc23)c1	-0.0221	-0.0137	-0.0216	0.0129	0.966	0.973	0.975	0.978	-0.19	-0.225	-0.209	-0.242	0.881	0.779	0.749	0.672	-0.132	-0.086	-0.0994	-0.0508	0.971	0.977	0.981	0.984	0.365	0.467	0.495	0.496	0.935	0.924		

From the supplement of paper PMC6897291
